Tau fibril ThT: inhibitors of human tau fibril formation, thioflavin T binding. P10636. recombinant tau K18 P301L, heparin-induced fibrillization, ThT fluorescence. Potency, µM (titrated, usually from 57.4 µM), for inactives: at the highest dose activity, negative = inhibition, actives largely listed as inhibitors. 270,000 compounds, 2.1% hits. AID 1460; also: nearly all actives have a fitted effect of over 55% in size
Target sequence (P10636 561-689 P618L limits assumed): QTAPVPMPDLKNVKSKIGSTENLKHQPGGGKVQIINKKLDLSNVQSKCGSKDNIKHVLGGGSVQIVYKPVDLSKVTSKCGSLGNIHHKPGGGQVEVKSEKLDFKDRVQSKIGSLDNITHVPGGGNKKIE
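K18 P301L tau (15 uM + 0.24 uM Alexa 594-tagged), heparin 20 uM, NaOAc pH 7, 6 h 37 C; ThT 30 uM, 1 h RT, ex 450/em 510 nm.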
Tau FP inhib: inhibitors of human tau fibril formation | K18 P301L tau heparin fibrillization, Alexa594 FP, 6 h | Potency, µM (titrated, usually from 57.7 µM), for the others: at the top dose activity, negative = inhibition, actives largely listed as inhibitors | 280,000 compounds, 0.39% hits | AID 1468; also: nearly all actives have a fitted effect of over 55% in size
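FP of Alexa 594-tau after heparin (20 uM) induction. Substrate: human K18 P301L, 15 uM unlabeled, 0.24 uM labeled. Buffer 100 mM sodium acetate pH 7. 6 hr, 37 C.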
Tau fluor counter: counter-screen for tau fibril formation inhibitors; tau K18 P301L (four-repeat tau fragment) Alexa594 fluorescence, heparin fibrillization; Potency, µM (titrated, usually from 57.7 µM), for the others: at the highest dose activity change, negative = decrease; 280,000 compounds, 0.93% hits; AID 1463; also: nearly all actives have a fitted effect of over 55% in size
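Human K18 P301L tau (15 uM unlabeled plus 0.24 uM Alexa 594-labeled, final) in 100 mM sodium acetate pH 7 was mixed with compound and 20 uM heparin and incubated 6 hr at 37 C.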
RORgamma inh: blocks mouse ROR gamma transcriptional activity; Potency, µM (doses to about 53.6 µM), for the others: top-dose activity change, negative = inhibition, hits mostly inhibitors; P51450; AID 2551; Drosophila S2 Gal4-RORgamma UAS-luciferase reporter, 20 h; 310,000 compounds, 5.4% hits; also: nearly all actives have a fitted effect of over 60% in size
Target sequence (P51450 whole entry, looked up, the tested form may be a part): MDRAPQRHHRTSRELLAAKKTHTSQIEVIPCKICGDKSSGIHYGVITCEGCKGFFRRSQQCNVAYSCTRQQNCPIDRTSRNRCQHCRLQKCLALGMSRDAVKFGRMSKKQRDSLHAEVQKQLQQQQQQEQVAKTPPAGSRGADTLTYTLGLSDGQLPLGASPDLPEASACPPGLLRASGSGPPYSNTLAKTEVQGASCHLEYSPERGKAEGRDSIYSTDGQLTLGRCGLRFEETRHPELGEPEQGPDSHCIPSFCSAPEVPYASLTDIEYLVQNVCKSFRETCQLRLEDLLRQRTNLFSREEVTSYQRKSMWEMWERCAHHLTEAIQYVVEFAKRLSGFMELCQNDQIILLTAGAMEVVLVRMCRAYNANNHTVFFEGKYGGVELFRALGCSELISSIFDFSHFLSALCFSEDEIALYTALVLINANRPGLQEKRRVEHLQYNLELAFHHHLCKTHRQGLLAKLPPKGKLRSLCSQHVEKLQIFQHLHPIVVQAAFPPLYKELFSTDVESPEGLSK
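Schneider cells (Drosophila), stable Gal4 DBD–ROR gamma + UAS-luc; 1 hr cmpd preincubation; Cu2+ induction 700 uM final; 20 hr ambient; luminescence.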
Gal4-VP16 FLuc: inhibits Gal4-VP16 luciferase reporter, ROR gamma counter-screen; AID 2546; 310,000 compounds, 3.5% hits; Potency, µM (doses to about 53.6 µM), without a hit: at the highest dose activity, negative = inhibition, usual class: inhibitors; Drosophila S2 Gal4-VP16 UAS-luciferase, luminescence, 20 h;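 also: Gal4-VP16 expression switched on by copper sulfate through the metallothionein promoter; nearly all actives have a fitted effect of over 50% in size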
Starred values were filed as active, the others as inactive; ? = inconclusive; / = no result shown; [ ] = dose if it differs, or a comment. An excerpt weighted towards active compounds, which were near 7.3% of everything screened. Calls follow the shape of the dose curve; as a rule, active = well fitted curve in the direction sought with a large enough effect; inconclusive = small, poorly fitted or top-dose-only effect, or another doubt; inactive = no such curve, though single readings can be large; an effect the other way counts as inactive or inconclusive. % is scaled to controls: 0 for no effect and ±100 for the full control effect; potency is read from the fitted curve at half-maximal effect.

SMILES	Tau fibril ThT	Tau FP inhib	Tau fluor counter	RORgamma inh	Gal4-VP16 FLuc
Cc1cccc(NC(=O)CSc2nccn2Cc2ccc(F)cc2)c1C	-4%	-3%	-13%	/	/
CC(=O)[C@]1(O)Cc2c(O)c3c(c(O)c2[C@@H](O[C@H]2C[C@H](N)[C@H](O)[C@H](C)O2)C1)C(=O)c1ccccc1C3=O	3.5µM*	?	?	?	-68%
Cc1cccnc1NC(=S)NC(=O)c1cncc(Br)c1	0%	-2%	6%	5µM*	?
S=C1NC(c2ccccc2)=CC(c2ccccc2)N1 (configuration not stated)	-6%	2%	0%	3.5µM*	11µM*
Cc1c(CCO)c(=O)[nH]n1C(=O)c1ccc(F)cc1	-3%	-7%	-8%	10µM*	11µM*
COc1ccccc1OCC(=O)N/N=C/C=C/c1ccc([N+](=O)[O-])o1	14µM*	-4%	-21%	11µM*	10µM*
Cc1ccc(C)c(NC(=S)NC(C)C(c2cccs2)N2CCOCC2)c1 (configuration not stated)	5%	?	2%	5µM*	11µM*
O=c1[nH]c(/C=C\c2ccccc2F)nc(O)c1[N+](=O)[O-]	/	/	/	-10%	1%
N=C1/C(=C\c2ccc(SCc3ccccc3)o2)C(=O)N=C2SC(CC(=O)N3CCOCC3)=NN12	14µM*	7%	-11%	33%	6%
Cc1ccc(O)c(C=Nc2cc(C)ccc2O)c1	?	-3%	-10%	?	20µM*
O=[N+]([O-])c1ccc(N=NN(CCO)CCO)cc1	?	-4%	-14%	9%	-12%
O=C(CN1CCCCC1)Nc1nnc(-c2ccc([N+](=O)[O-])cc2)s1	13µM*	-2%	-15%	10µM*	-15%
Cc1ccc(-c2nn(-c3ccccc3)cc2CC(=S)N2CCOCC2)cc1	/	/	/	18µM*	?
O=C(/C=C/c1ccco1)Nc1nc(-c2ccccc2)cs1	-15%	1%	-24%	-3%	-5%
Cc1ccc(C)c(NC(=S)c2nc3ccccc3s2)c1	-19%	1%	-7%	0.4µM*	0.71µM*
Cc1cc(N2CCOCC2)ccc1/C=C1/SC(=O)NC1=O	10µM*	-9%	-27%	1%	0%
O=C(Nc1ccc(NC(=O)c2ccco2)cc1)c1ccco1	/	/	/	-15%	2%
CC(C)Oc1ccc(CNC(=O)c2ccc3nc(C(C)C)oc3c2)cc1	-6%	3%	-12%	/	/
O=C(NCc1cccnc1)NC(=O)c1ccc(Cl)cc1	/	/	/	27%	3%
Cc1[nH]n2c(=O)c3c(nc2c1-c1ccc(F)cc1)CCCC3	0%	4%	2%	-20%	2%
O=C(NC(=S)NCC1CCCO1)C(c1ccccc1)c1ccccc1 (configuration not stated)	0%	-5%	-11%	7.1µM*	6.3µM*
CCCN(CCC)CCNC(=O)c1cc2c(=O)oc3ccc(C)cc3c2s1	-2%	-5%	-11%	/	/
C/C(=N\NC(N)=S)c1ccccc1	-3%	7%	4%	14%	15%
COC(=O)N/N=C/c1cn(CC(C)COc2ccccc2)c2ccccc12 (configuration not stated)	?	?	14µM*[quencher]	?	-21%
NS(=O)(=O)c1ccc(N/N=C/c2cn(-c3ccccc3)nc2-c2cccs2)cc1	16µM*	-11%	13µM*[quencher]	?	?
SMILES	Tau fibril ThT	Tau FP inhib	Tau fluor counter	RORgamma inh	Gal4-VP16 FLuc
Cc1cccc(NC(=S)NC(=O)CCc2ccccc2)c1C	-16%	-4%	-24%	2.5µM*	?
CCOC(=O)c1c(C)oc2c(CN3CCN(C)CC3)c(Br)c(OC)c(O)c12	-6%	8%	-6%	?	18µM*
Cc1[nH]n(-c2ccccc2)c(=O)c1Sc1ccc(Cl)cc1	-15%	-15%	-18%	31%	-11%
CCOc1ccc(C(=O)Nc2ccc3nc(SCC(=O)N4CCc5ccccc54)sc3c2)cc1	?	-7%	-20%	/	/
O=C(N/N=C/c1cccc([N+](=O)[O-])c1)c1cc(-c2ccccc2)nc2ccccc12	1%	-8%	-14%	-38%	-30%
COC(=O)CCCCCN1C(=O)NC(CC2CC2)C(C(=O)OCc2ccccc2)=C1C (configuration not stated)	-16%	11%	-5%	23%	?
COC(=O)[C@@]1(Cc2ccc(OC)cc2)[C@H]2c3cc(C(=O)N(C)C)n(CCF)c3C[C@H]2CN1C(=O)c1ccccc1	-8%	-9%	-12%	-15%	10%
CC1CCN(S(=O)(=O)c2ccc(NC(=O)Cn3nnc(-c4ccccc4F)n3)cc2)CC1	3%	7.9µM*	?	23%	1%
Cc1ccc(CNS(=O)(=O)c2cc3[nH]c(=O)c(=O)[nH]c3cc2C)cc1	-1%	-2%	2%	/	/
Oc1ccccc1/C=N/Nc1nccnc1Cl	-15%	-10%	-21%	13µM*	?
O=C(N/N=C/c1ccoc1)c1cc(Br)ccc1O	/	/	/	3.5µM*	4µM*
COc1ccc(NC(=O)C2COc3ccccc3C2)cc1Cl (configuration not stated)	-8%	-3%	-17%	/	/
CCn1c(C)c(C(C)=O)c(N2CCN(c3cccc(Cl)c3)CC2)nc1=S	?	-6%	-20%	?	1%
CC1CC(C)CN(C(=O)c2ccc3c(=O)n(Cc4ccc5c(c4)OCO5)c(=S)[nH]c3c2)C1 (configuration not stated)	1%	?	-16%	3.5µM*	10µM*
C[C@H]1C(c2ccc(F)cc2)=NN(c2ccccc2)[C@@H]1CO	?	?	25µM*[quencher]	-24%	?
CCOC(=O)C1=C(C)OC(N)=C(C#N)C1c1ccc(C)o1 (configuration not stated)	-12%	-2%	-9%	2%	?
Cc1ccc(-c2nnnn2-c2ccc(C)cc2)cc1	-7%	-4%	-10%	1%	5%[10 µM]
COc1cc2c(cc1OC)C(CC(=O)O)N(C(=O)Nc1cc(OC)c(OC)c(OC)c1)CC2 (configuration not stated)	-9%	3%	-4%	/	/
N#C/C(=C\c1ccc([N+](=O)[O-])o1)C(=O)Nc1ccc(F)cc1	14µM*	?	?	?	?
CCN(CC)CCCNC(=O)c1nn(C)c2c1CSc1ccccc1-2	?	?	25µM*[quencher]	/	/
O=C(/C=C/c1ccco1)NC(=S)Nc1cccc(-c2nc3ccccc3o2)c1	?	7%	-23%	2.2µM*	13µM*
CN(C)/C=N/C(=S)Nc1cc(Cl)cc(Cl)c1	9%	-1%	7%	20%	-1%[10 µM]
C[C@H](NC(=O)c1nc[nH]c1C(=O)N1CCc2ccccc2C1)C(=O)OC(C)(C)C	3%	-5%	2%	?	?
CCCCn1cnc2c(oc3nc4c(cc32)CCCC4)c1=O	?	8%	-4%	10µM*	?

Screens as filed in PubChem.
